Data as given in PubChem BioAssay (NCATS).
Results filed as inconclusive are left out. Active and inactive are the calls of the source. The call rests on the fitted dose curve; in most records, active means well fitted curve in the direction sought with a large enough effect; inconclusive means small, poorly fitted or top-dose-only effect, or another doubt; inactive means no such curve, though single readings can be large; an effect the other way counts as inactive or inconclusive.

Columns and labels:
[1] = biological target: Phospholipid hydroperoxide glutathione peroxidase GPX4 (Homo sapiens) (UniProt P36969); assay: Primary qHTS Assay for Inhibitors of Recombinant Selenoprotein Glutathione Peroxidase 4 (GPX4) (AID 1845192); further: nearly all actives have a fitted effect of over 65% in size
In short: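 Steps: GPX4 plus compound, 30 min RT; add GR/GSH/NADPH master mix; start with cumene hydroperoxide; read 340/450 nm fluorescence at 0 and 15 min. Finals were 200 nM GPX4, 1 mM GSH, 0.5 mM CHP, 0.5 mM NADPH, 100 nM GR.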

[2] = Primary fluorescence-based thiol-reactive (MSTI) qHTS assay for identification of artifact compounds. (AID 1845221);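 further: series mostly up to about 54 µM; thiol-reactive compounds lower the probe fluorescence signal; nearly all actives have a fitted effect of over 65% in size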
In short: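 Thiol-reactive compounds detected by quenching of 4 uM MSTI fluorescence (525/598 nm) after 1 h room-temperature dark incubation in PBS pH 7.4, 2% DMSO. qHTS titration; percent inhibition Hill-fitted against Acetyl-MSTI/MSTI controls.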

[3] = Primary redox qHTS assay for identification of artifact compounds. (AID 1845223)
In short: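 Redox-cycling detection via DTT (250 uM final) oxidation coupled to Amplex Red (25 uM)/HRP (250 mU/mL) in HBSS. 15 min preincubation plus 30 min after DTT, room temperature. Ex/Em 525/598 nm; 4-parameter Hill fit against DMSO and 10 uM DA3003.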

[4] = Quantitative High-Throughput drug screen in 47 multiple myeloma cell lines against the NCATS MIPE library collection: FR4_PLB cell viability assay (AID 1918924; further: nearly all actives have a fitted effect of over 35% in size; further: potency means the concentration at half of the fitted maximal effect)
In short: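 We plated 500 myeloma cells per well, pinned in MIPE 4.0 compounds, and incubated for 48 hours at 37C. ATP was then quantified with CellTiter-Glo, with DMSO and media-only wells defining 100% and 0%.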

[5] = Quantitative High-Throughput drug screen in 47 multiple myeloma cell lines against the NCATS MIPE library collection: Delta47_JCRB cell viability assay (AID 1918925; further: nearly all actives have a fitted effect of over 45% in size; further: potency means the concentration at half of the fitted maximal effect)
In short: (§1)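 qHTS of the MIPE 4.0 collection: 500 myeloma cells/well, 48 h drug exposure at 37C in 5% CO2, then CellTiter-Glo for 5 min at room temperature before luminescence reading.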

[6] = Quantitative High-Throughput drug screen in 47 multiple myeloma cell lines against the NCATS MIPE library collection: EJM_DSMZ cell viability assay (AID 1918926; further: nearly all actives have a fitted effect of over 30% in size; further: potency means the concentration at half of the fitted maximal effect)
In short: as §1

[7] = Quantitative High-Throughput drug screen in 47 multiple myeloma cell lines against the NCATS MIPE library collection: AMO1_DSMZ cell viability assay (AID 1918927; further: nearly all actives have a fitted effect of over 30% in size; further: potency means the concentration at half of the fitted maximal effect)
In short: as §1

[8] = Quantitative High-Throughput drug screen in 47 multiple myeloma cell lines against the NCATS MIPE library collection: ARP1_JJKsccF8 cell viability assay (AID 1918928; further: nearly all actives have a fitted effect of over 40% in size; further: potency means the concentration at half of the fitted maximal effect)
In short: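 Each line was plated at 500 cells/well and treated 48 h with library drugs. Viability came from CellTiter-Glo luminescence relative to DMSO and cell-free medium controls.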

[9] = biological target: Luciferin 4-monooxygenase (Photinus pyralis) (UniProt P08659); assay: Primary firefly luciferase (FLuc) qHTS assay for identification of artifact compounds. (AID 1845220); further: nearly all actives have a fitted effect of over 60% in size
In short: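 Titrated compounds were incubated 15 min at RT, protected from light, with luciferin and ATP at 10 uM; reaction started with 10 nM FLuc, luminescence imaged at 5 min, and concentration-response fitted by Hill equation.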

[10] = test system: Nanoluciferase (engineered Oplophorus gracilirostris luciferase); assay: Primary Nanoluciferase (NLuc) qHTS assay for identification of artifact compounds. (AID 1845222);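 further: NLuc secreted into diluted conditioned medium of S16 cells; series mostly up to about 54 µM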
In short: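 qHTS format, against NLuc in S16 cell-conditioned medium. Nano-Glo substrate 1:100 was added after 15 min at room temperature. Luminescence was taken after a further 5 min.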

Measured: Potency

Sequence of Phospholipid hydroperoxide glutathione peroxidase GPX4 (Homo sapiens) (P36969 whole entry, looked up): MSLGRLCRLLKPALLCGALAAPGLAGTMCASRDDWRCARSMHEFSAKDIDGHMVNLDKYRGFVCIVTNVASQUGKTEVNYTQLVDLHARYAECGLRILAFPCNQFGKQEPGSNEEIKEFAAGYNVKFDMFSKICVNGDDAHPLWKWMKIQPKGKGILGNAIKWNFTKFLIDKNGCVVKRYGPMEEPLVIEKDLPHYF

COc1cc(CCc2cc(NC(=O)c3ccc(N4C[C@@H](C)N[C@@H](C)C4)cc3)n[nH]2)cc(OC)c1
active: [4] 18.7 µM | [5] 14.8 µM | [6] 18.7 µM | [7] 18.7 µM | [8] 18.7 µM
inactive: [1] | [2] | [3]

CC1=C(C(=O)Nc2cc3cn[nH]c3cc2F)C(c2ccc(Cl)cc2F)N=C(c2ccnc(Cl)c2)N1 (configuration not stated)
active: [5] 11.8 µM | [7] 14.8 µM
inactive: [1] | [9] | [2] | [3]

CCOc1cc2c(c(F)c1OCC)C(=N)N(CC(=O)c1cc(N3CCOCC3)c(OC)c(C(C)(C)C)c1)C2
inactive: [1] | [3]
active: [4] 23.5 µM | [5] 14.8 µM

Nc1ccc(C(=O)Nc2cccc(-c3nc(N4CCOCC4)c4oc5ncccc5c4n3)c2)cn1
inactive: [1] | [2] | [3]
active: [4] 18.7 µM | [5] 0.935 µM | [6] 16.6 µM | [7] 6.62 µM

CCC[C@H]1C[C@H](C(=O)N[C@@H]([C@@H]2O[C@@H](SC)[C@@H](O)[C@@H](O)[C@@H]2O)[C@H](C)Cl)N(C)C1
inactive: [1] | [2] | [3] | [4] | [6] | [7] | [8]

CCN(CC)Cc1ccc2cc(COC(=O)Nc3ccc(C(=O)NO)cc3)ccc2c1
active: [4] 0.372 µM | [5] 0.526 µM | [7] 0.743 µM | [8] 0.59 µM
inactive: [1] | [9] | [3]

Oc1ccc([C@@H]2Oc3ccc(O)cc3[C@@H]3CCC[C@@H]32)cc1
inactive: [1] | [9] | [2] | [3] | [7]
active: [8] 23.5 µM

CC(C)C[C@H](NC(=O)[C@@H](NC(=O)c1cccc(-c2ccccc2)n1)[C@@H](C)O)B(O)O
active: [4] 0.0209 µM | [5] 0.0166 µM | [6] 0.0469 µM | [8] 0.0166 µM
inactive: [1] | [2]

FC(F)(F)c1ccc(Nc2nc3ccc(Oc4ccnc(-c5ncc(C(F)(F)F)[nH]5)c4)cc3[nH]2)cc1
active: [4] 18.7 µM | [5] 23.5 µM | [7] 16.6 µM | [8] 20.9 µM
inactive: [1] | [2] | [3]

CCc1ccc(C(=O)Nc2cc(CN3CCN(C)CC3)cc(C(F)(F)F)c2)cc1C#Cc1cnc2ccnn2c1
active: [4] 11.8 µM | [5] 13.2 µM | [6] 16.6 µM | [7] 4.69 µM | [8] 5.9 µM
inactive: [1] | [2]

CCOC(=O)[C@@H](N)Cc1ccc(-c2cc(O[C@H](c3ccc(Cl)cc3-n3ccc(C)n3)C(F)(F)F)nc(N)n2)cc1
active: [4] 23.5 µM | [5] 23.5 µM | [6] 18.7 µM | [7] 9.35 µM | [8] 14.8 µM
inactive: [1] | [2] | [3]

Oc1cc(-c2nc(-c3ccccc3)[nH]c2-c2ccncc2)ccc1Cl
inactive: [1] | [2] | [3]
active: [5] 4.69 µM | [7] 5.26 µM | [8] 14.8 µM

CN(C)CC(=O)N1CCC(c2ccc(NC(=O)c3ncc(C#N)[nH]3)c(C3=CCCCC3)c2)CC1
inactive: [1] | [2] | [10] | [3] | [4]
active: [5] 18.7 µM | [6] 18.7 µM | [7] 7.43 µM

O=C(Nc1ccc(Oc2ccnc3[nH]ccc23)c(F)c1)c1cccn(-c2ccc(F)cc2)c1=O
inactive: [1] | [2] | [3] | [7] | [8]

O=C(O)c1ccc(Nc2ncc3c(n2)-c2ccc(Cl)cc2C(c2c(F)cccc2F)=NC3)cc1
active: [5] 0.935 µM | [6] 23.5 µM | [7] 0.187 µM | [8] 0.0105 µM
inactive: [1] | [2] | [3] | [4]

C[N+]1(C)[C@@H]2C[C@@H](OC(=O)C(O)(c3cccs3)c3cccs3)C[C@H]1[C@@H]1O[C@@H]12
inactive: [1] | [2] | [3] | [4] | [5] | [6] | [7]

CC(O)(C#Cc1ccc2c(c1)N(c1nc(N)ncc1Cl)CC2)c1nccs1 (configuration not stated)
inactive: [1] | [2]
active: [5] 2.09 µM | [6] 11.8 µM | [7] 13.2 µM

COc1ccc(C[C@@H](C)[C@@H](C)Cc2ccc(OC)c(OC)c2)cc1OC
inactive: [1]
active: [4] 0.118 µM | [5] 0.296 µM

Cn1cnc2c(F)c(Nc3ccc(Br)cc3F)c(C(=O)NOCCO)cc21
inactive: [1] | [2] | [3] | [4] | [5] | [6]
active: [7] 1.05 µM
